# Assay outcomes from PubChem.
# DT40 TDP1 CPT: growth inhibition of DT40 Tdp1-/-;hTDP1 cells with camptothecin (screen for TDP1 inhibitors); chicken DT40 Tdp1-/-;hTDP1 cells + 20 nM CPT, ATP luminescence, 48 h; actives 12% (n = 420,000); Potency, µM (titrated, usually from 46.2 µM), without a hit: at the highest dose activity change, negative = growth inhibition, actives largely listed as inhibitors; AID 686979; also: potency is read from the fitted curve at half-maximal effect; nearly all actives have a fitted effect of over 55% in size
#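 Chicken DT40 Tdp1-/- cells stably complemented with human TDP1 were seeded at 400 cells/well in medium containing 20 nM camptothecin, exposed to pin-transferred compounds, and grown at 37 °C for at least 48 hr. Viability was read as ATP luminescence.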
# DT40 TDP1 no CPT: qHTS for Inhibitors of human tyrosyl-DNA phosphodiesterase 1 (TDP1): qHTS in cells in absence of CPT. DT40 Tdp1-/- hTDP1 cells, no CPT, ATP luminescence, 48 h. Potency, µM (top dose mostly 46.2 µM), inactives show at the highest dose activity change, negative = growth inhibition, hits mostly inhibitors. actives 15% (n = 420,000). AID 686978, 2013; also: potency is read from the fitted curve at half-maximal effect; nearly all actives have a fitted effect of over 55% in size
#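 Growth of hTDP1-complemented DT40 Tdp1-knockout cells is measured by ATP luminescence after at least 48 hr compound exposure at 37 °C, with DMSO substituting for the 20 nM CPT used in the parallel screen.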
# TDP1 block: inhibitors of human tyrosyl-DNA phosphodiesterase TDP1; Potency, µM (doses to about 130 µM), inactives show top-dose activity change, negative = inhibition, usual class: inhibitors; actives 0.28% (n = 350,000); recombinant TDP1, AlphaScreen DNA substrate cleavage; Q9NUW8; also: potency is read from the fitted curve at half-maximal effect; nearly all actives have a fitted effect of over 40% in size
# Target sequence (Q9NUW8 whole entry, looked up): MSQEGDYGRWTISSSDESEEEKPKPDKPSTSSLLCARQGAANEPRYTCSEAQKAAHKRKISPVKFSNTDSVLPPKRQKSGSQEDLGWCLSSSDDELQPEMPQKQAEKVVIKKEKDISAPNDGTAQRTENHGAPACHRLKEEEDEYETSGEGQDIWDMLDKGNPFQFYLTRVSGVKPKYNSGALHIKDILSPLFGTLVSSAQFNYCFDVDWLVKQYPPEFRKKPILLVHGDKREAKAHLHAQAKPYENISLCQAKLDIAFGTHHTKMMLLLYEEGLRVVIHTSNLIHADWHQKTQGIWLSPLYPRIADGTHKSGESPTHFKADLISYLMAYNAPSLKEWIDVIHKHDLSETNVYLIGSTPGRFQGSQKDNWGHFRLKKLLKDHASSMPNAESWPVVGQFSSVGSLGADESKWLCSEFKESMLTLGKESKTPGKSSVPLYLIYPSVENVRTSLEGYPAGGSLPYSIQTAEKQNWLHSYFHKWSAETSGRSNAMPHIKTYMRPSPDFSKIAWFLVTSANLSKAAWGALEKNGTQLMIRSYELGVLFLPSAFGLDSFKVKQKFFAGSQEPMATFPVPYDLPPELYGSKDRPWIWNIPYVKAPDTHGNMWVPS
#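 Enzyme-compound mixtures sat 15 min at room temperature, followed by a 5 min reaction with 15 nM final substrate and 10 min with AlphaScreen beads. Recombinant human Tdp1 was used at 1 nM final.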
# CtBP-E1A blk: inhibitors of CtBP/E1A interaction | AlphaScreen GST-E1A/His-CtBP binding, 1536-well; active compounds read low | activity change, % (concentration not given with the values) | actives 0.49% (n = 340,000); in the data active = activity change below about -65%; inconclusive = mostly about -30% to -63%
#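 In 5 uL wells, 23 nL compound meets equimolar GST-E1A and His-CtBP (5X stock 125 nM each) for 2 h, 37 °C. Beads (5X, 50 ug/mL) then 1 h, 37 °C, dark.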
# Six1-Eya2 inh: inhibitors of human Six1/Eya2 interaction; AID 651725; actives 0.56% (n = 360,000); Q15475+O00167; AlphaScreen GST-Six1/His-Eya2 binding, biochemical; active compounds read low; activity change, % (concentration not given with the values); in the data active = activity change below about -65%; inconclusive = mostly about -30% to -63%
#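 AlphaScreen with GST-Six1 and His-Eya2 (5X mix: 250 nM and 500 nM), glutathione donor and nickel acceptor beads; buffer 50 mM Tris pH 8.0, 300 mM NaCl, 1 mM TCEP; 1 h at 37 C in the dark.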
# IL-1B inflam inh: inflammasome signaling inhibition, IL-1 beta readout; THP-1 LPS/ATP IL-1B secretion, AlphaLISA, 16 h; active compounds read low; activity change, % at 57.5 µM; actives 4.7% (n = 360,000); AID 743279; in the data active = activity change below about -50%; inconclusive = mostly about -30% to -49%
#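 Secreted IL-1B measured by AlphaLISA bead assay after 16 h compound exposure of THP-1 cells; compounds (final up to 57.5 uM) added 1 h before LPS (250 ng/mL) and ATP (1.25 mM) stimulation; lower signal means less secretion.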
# The depositor's hits bear a star; ? = inconclusive; nt = no result given; [ ] = another dose, or the depositor's remark. Hits are enriched below; roughly 18% of the tested compounds scored in any of these assays. Unless noted, calls follow the shape of the dose curve; as a rule, active = well fitted curve in the direction sought with a large enough effect; inconclusive = small, poorly fitted or top-dose-only effect, or another doubt; inactive = no such curve, though single readings can be large; an effect the other way counts as inactive or inconclusive. % is scaled to controls: 0 for no effect and ±100 for the full control effect.
SMILES,DT40 TDP1 CPT,DT40 TDP1 no CPT,TDP1 block,CtBP-E1A blk,Six1-Eya2 inh,IL-1B inflam inh
COc1ccc(N2CCN(C(=O)CCc3c(C)nc4cc(-c5ccc(Cl)cc5)nn4c3C)CC2)cc1,1.6%,-29.2%,3.5%,nt,nt,nt
COc1ccc(CNC(=O)C(c2ccc(C)o2)N(C(=O)c2snc(C(N)=O)c2N)c2ccccc2OC)cc1 (centres undefined),?,-20.8%,0.1%,3.9,-7.2,-6.4
CCC(=O)N/C(=N/c1nc(C)cc(C)n1)Nc1ccc(C)cc1,?,-21.1%,nt,1.5,-1.3,58.8
O=C(COc1ccc([N+](=O)[O-])cc1)NCC1(N2CCOCC2)CCCCC1,-28.6%,?,5.7%,nt,nt,nt
O=C(NCc1ccccc1)C1C(c2ccccc2)=Nc2ccccc2N1C(=O)c1cnccn1 (centres undefined),11.7%,13.0%,nt,-18.0,-2.7,0.0
CCOC(=O)c1c(CN2CCCCC2)n(C)c2cc(Br)c(O)c(CN(C)C)c12,18.4µM*,?,6.1%,0.3,-8.6,-10.5
COc1ccc(C2Nc3ccccc3C(=O)N2Cc2ccco2)cc1COc1ccccc1F (centres undefined),?,?,1.1%,-1.2,-6.8,-68.5*
Cc1cc(-c2nnc(SCC(=O)c3ccc4c(c3)OCCO4)o2)no1,7.1%,7.6%,-2.7%,5.0,9.1,17.7
CN(C)c1ccc(/C=C/c2ccnc3ccc(F)cc23)cc1,12.6µM*,14.1µM*,nt,nt,nt,nt
O=C(Cn1cnc(S(=O)(=O)N2CCCCC2)c1)N1CCN(c2ccc([N+](=O)[O-])cc2)CC1,?,-24.1%,3.5%,1.6,0.3,-2.3
CCC(CO)Oc1cc(NC(=O)c2ccc(C)cc2)c2ncn(C(C)C)c2c1 (centres undefined),23.1µM*,?,-15.7%,-0.8,-7.7,?
O=C(C[N+]1(CC#Cc2ccccc2)CCCCC1)c1ccc(Cl)cc1,11.6µM*,3.66µM*,2.5%,nt,-4.3,-56.8*
CCN1CC=C2C(C#N)=C(N)C(C#N)(C#N)C(CCc3ccccc3)C2C1 (centres undefined),?,?,5.0%,?,-28.5,38.5
Cc1cccc(N(C)C(=O)CCNS(=O)(=O)c2ccc3c(c2)CCN3C(=O)C2CC2)c1,16.4µM*,20.6µM*,8.8%,nt,nt,nt
O=C(Nc1nnc2n1CCS2)c1ccc(F)cc1F,?,?,0.0%,nt,nt,nt
O=S(=O)(c1ccc2c(c1)CCCC2)N1CCN(c2nc(-c3ccccc3)nc3ccccc23)CC1,10µM*,10µM*,0.1%,nt,nt,nt
Cc1nc(N)sc1N=Nc1ccccc1C(F)(F)F,?,?,nt,0.0,-24.8,-70.8*
CCCCCCOc1ccc(N2C(=O)CC(N3CCN(CCN=CC4C(=O)CC(C)(C)CC4=O)CC3)C2=O)cc1 (centres undefined),?,23.1µM*,5.3%,nt,15.4,20.6
Cn1cnc([N+](=O)[O-])c1Sc1ccncn1,-27.9%,13µM*,nt,-0.2,-10.0,-4.7
COc1ccc(/C=C2/SC(=S)N(CCCC(=O)Nc3ccccc3C(=O)O)C2=O)cc1,1.6%,-3.4%,0.0%,-0.8,-0.9,20.0
C=CC(=O)OCCOCCOC(=O)C=C,nt,nt,6.5%,nt,nt,nt
COc1cc(C(=O)Nc2ccc(C(=O)c3ccncc3)cc2)cc(OC)c1OC,14.6µM*,23.1µM*,nt,1.1,-4.8,-14.6
Cc1nnc(C)n1/N=C/c1c(O)ccc2ccccc12,21.4%,-19.5%,nt,nt,-2.0,19.4
NNC(=O)c1oc2nc(-c3ccc(Cl)cc3)cc(-c3ccccc3)c2c1N,?,-28.9%,nt,3.2,2.7,-81.9*
COC(=O)C(Cc1ccc(OC(=O)c2ccc(C(F)(F)F)cc2)cc1)N1Cc2ccccc2C1=O (centres undefined),16.4µM*,18.4µM*,2.1%,4.2,-3.5,32.4
SMILES,DT40 TDP1 CPT,DT40 TDP1 no CPT,TDP1 block,CtBP-E1A blk,Six1-Eya2 inh,IL-1B inflam inh
CN(C)CCCN(C(=O)COc1ccc(Cl)cc1)c1nc2cc3c(cc2s1)OCO3,8.2µM*,13µM*,6.8%,-23.0,-16.8,-99.8*
CN(C)C(=O)CN1C(=O)NC(c2ccccc2)(c2ccccc2)C1=O,-2.6%,9.5%,0.1%,5.8,3.6,-13.7
Cc1[nH]nc2c1C(c1ccoc1)C(C#N)=C(N)O2 (centres undefined),9.9%,-0.5%,6.2%,-2.9,-15.3,?
N#Cc1ccc(C(=O)Nc2cc(-c3ccccc3)nn2-c2ccccc2)cc1,?,-28.3%,nt,0.7,0.5,-16.9
COc1ccc(NC(=O)Cn2c(=O)n(CCc3ccccc3)c(=O)c3ccccc32)cc1,-26.6%,?,2.7%,nt,nt,nt
Cc1cccc(C)c1OCC(O)CN(Cc1ccccc1O)C1CCCCC1 (centres undefined),16.4µM*,10.3µM*,-1.8%,-3.5,-1.1,-66.3*
O=C(c1ccccc1)N1CCN2C(=O)c3ccccc3C12c1ccc(Cl)cc1 (centres undefined),20.6µM*,18.4µM*,5.7%,-1.1,-13.7,?
Clc1ccc(N2O[C@H]3C=C[C@@H]2C3)nc1,20.6µM*,?,nt,-7.9,-4.0,?
CCOC(=O)[C@H]1[C@H]2COc3ccc(Br)cc3[C@@H]2N2C(=O)CN(Cc3ccc(OC)cc3)C(=O)[C@@]12C,?,?,1.8%,0.0,-7.3,20.3
FC(F)(F)c1cccc(N2CCN(C(=S)NC3CCCCC3)CC2)c1,?,23.1µM*,2.6%,4.6,-8.9,7.2
O=C(Nc1cccc(Cl)c1Cl)c1ccncc1,-10.7%,-10.4%,-4.5%,2.9,-0.6,-51.0*
COCCN(C(=O)c1ccccc1Oc1ccccc1)c1c(N)n(CC(C)C)c(=O)[nH]c1=O,-6.7%,-1.7%,-0.3%,-4.4,0.4,5.2
COc1ccc(C)cc1Nc1n[n+](-c2ccccc2)c(-c2ccc(SC)cc2)s1,18.4µM*,14.6µM*,nt,-4.6,-3.7,8.2
CNC(=O)c1ccc(Nc2nnc(-c3ccc(C)c(S(=O)(=O)N4CCCCC4)c3)c3ccccc23)cc1,1.0%,-2.9%,-10.1%[12.3 µM],nt,nt,nt
Cc1cc2nc(NCCCO)n(CC(=O)c3cc(C(C)(C)C)c(O)c(C(C)(C)C)c3)c2cc1C,16.4µM*,23.1µM*,5.5%,2.0,9.1,-50.6*
COc1ccc2cnn(-c3ccccc3C)c(=O)c2c1OC,10.3µM*,7.31µM*,2.5%,4.6,6.1,19.8
CCCCn1c(N)c(N(CC)C(=O)CSc2nnnn2-c2cc(C)ccc2C)c(=O)[nH]c1=O,3.9%,-14.1%,4.6%,7.4,2.2,-14.4
COc1ccc(C)cc1-n1c(=O)c2ccccc2c2ccccc2c1=O,5.6%,3.4%,0.0%,-5.3,-19.9,-1.5
O=C(c1ccc(CS(=O)(=O)c2ccc(Br)cc2)o1)N1CCOCC1,1.4%,-24.1%,5.2%,2.4,-3.4,-1.9
